Assay results as given in the supplement of paper PMC10681739.

Legend:
ETS1 [1] = molecular target: T1, ETS1 (UniProt P14921); assay: ETS1 binding intensity (PBM fluorescence), ETS1 alone (arbitrary fluorescence units); higher = stronger binding; details: ETS1 concentration 1 nM; RUNX1 concentration 0 nM
T1 sequence: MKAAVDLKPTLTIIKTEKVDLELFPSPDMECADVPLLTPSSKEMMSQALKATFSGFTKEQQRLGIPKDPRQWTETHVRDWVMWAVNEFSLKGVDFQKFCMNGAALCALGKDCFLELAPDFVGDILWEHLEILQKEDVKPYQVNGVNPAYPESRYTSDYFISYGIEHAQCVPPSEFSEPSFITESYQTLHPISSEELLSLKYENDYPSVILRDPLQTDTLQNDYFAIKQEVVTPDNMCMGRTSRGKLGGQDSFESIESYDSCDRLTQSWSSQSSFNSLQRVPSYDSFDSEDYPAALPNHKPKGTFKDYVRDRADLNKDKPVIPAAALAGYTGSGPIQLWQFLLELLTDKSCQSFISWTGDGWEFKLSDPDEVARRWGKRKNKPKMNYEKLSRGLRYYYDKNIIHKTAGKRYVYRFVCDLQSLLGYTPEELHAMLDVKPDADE

RUNX1 [2] = molecular target: RUNX1 (UniProt Q01196); assay: RUNX1 binding intensity (PBM fluorescence), RUNX1 alone (arbitrary fluorescence units); higher = stronger binding; details: RUNX1 concentration 2 nM; ETS1 concentration 0 nM
RUNX1, sequence (Q01196 whole entry): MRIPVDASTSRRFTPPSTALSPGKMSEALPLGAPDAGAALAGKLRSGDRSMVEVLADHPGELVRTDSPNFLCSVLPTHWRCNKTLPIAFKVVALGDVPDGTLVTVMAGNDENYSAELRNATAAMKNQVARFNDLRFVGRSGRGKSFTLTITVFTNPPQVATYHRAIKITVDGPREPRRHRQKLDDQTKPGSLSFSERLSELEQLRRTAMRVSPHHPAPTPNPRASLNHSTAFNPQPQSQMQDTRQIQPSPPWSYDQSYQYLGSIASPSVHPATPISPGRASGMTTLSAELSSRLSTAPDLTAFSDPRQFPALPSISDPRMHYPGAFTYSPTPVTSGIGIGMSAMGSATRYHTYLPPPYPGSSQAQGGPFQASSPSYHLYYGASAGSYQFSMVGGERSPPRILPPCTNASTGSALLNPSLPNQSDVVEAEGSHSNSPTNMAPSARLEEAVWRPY
Description: (§1)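 Cooperative gcPBM on 36-bp genomic probes with neighbouring ETS1 and RUNX1 sites. Recombinant human RUNX1 (2 nM) was incubated alone or with ETS1 (25 nM) and detected with anti-RUNX1 antibody plus Alexa488 secondary. Values are medians over 4 replicate spots; the RUNX1+ETS1 data were normalised to the RUNX1-only data. The probes sit in constant array flanks that are not printed.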

ETS1 [3] = molecular target: T1, ETS1; assay: ETS1 binding intensity (PBM fluorescence) in presence of RUNX1, normalised to ETS1-only experiment (arbitrary fluorescence units); higher = stronger binding; details: ETS1 concentration 1 nM; RUNX1 concentration 25 nM
RUNX1 [4] = molecular target: RUNX1 (UniProt Q01196); assay: RUNX1 binding intensity (PBM fluorescence) in presence of ETS1, normalised to RUNX1-only experiment (arbitrary fluorescence units); higher = stronger binding; details: RUNX1 concentration 2 nM; ETS1 concentration 25 nM
Description: as §1
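For RUNX1 binding intensity (PBM fluorescence) in presence of ETS1, normalised to RUNX1-only experiment in this document: Full-length recombinant human ETS1 or RUNX1 bound to double-stranded 36-bp genomic probes on microarrays, detected by protein-specific primary antibody and Alexa488 secondary, spot fluorescence as median of four replicate spots.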
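For RUNX1 binding intensity (PBM fluorescence), RUNX1 alone in this document: Full-length recombinant human RUNX1 bound to double-stranded 36-bp genomic probes on a high-density microarray, scored as Alexa488 fluorescence per spot via anti-RUNX1 antibody, median of four replicate spots.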

Row | Sequence | ETS1 binding intensity (ETS1 [1]) | RUNX1 binding intensity (RUNX1 [2]) | ETS1 binding intensity (ETS1 [3]) | RUNX1 binding intensity (RUNX1 [4])
1 | TCTGGCTTCCTGTCTTAATAGGGCTTTGTGGTGTGC | 762 | 832 | 1080 | 2040
2 | GGGCAGGAAGGAAGAGGGCTCCTCCCCACAAGCTCT | 437 | 738 | 492 | 862
3 | TGAGAAAGCTATTTCCGCCCACAAAGAGGCAAGTCT | 1420 | 763 | 1370 | 1570
4 | TCTCTTCCTGTGATGGAAATACATTGAGGTTTGCGA | 523 | 787 | 743 | 1740
5 | GAGGGGAGGATGTCTGAGCTTTTAATTGTGGTTTCA | 370 | 870 | 1050 | 943
6 | CGTGGCGGAAGCCGCGGGGACTGCGGGGGCGGAGTG | 537 | 924 | 528 | 893
7 | ACACACTGACTTCCTGTTGTGGGAGATAAAGTGTGG | 2500 | 698 | 2780 | 1730
8 | GCGGGGACCCGGATGTGTGTGGTGGCGGCGGCCGAA | 3040 | 700 | 3350 | 1220
9 | ACATTCTTCCGGTTGGACCTCCGCGGTCAGCGCTGT | 871 | 1110 | 1710 | 3220
10 | CGGGAACACCCACTTCCGCCACAGACCTGCTCAAAA | 1400 | 1090 | 1380 | 3820
11 | AGTCCACACTACAGGAAACCACAGGCCTGAGCCCCA | 1580 | 2870 | 3180 | 3440
12 | AGGCCCGGATACCCGCCCCCAAAACCGCGTCCACAA | 523 | 1040 | 1050 | 1090
13 | TGCGCCGCTTCCGCTGCCCGAGGAAGAGCCGCAGTC | 1090 | 802 | 1230 | 1870
14 | GTGGATTTCACATCCTGTCCTAGCGGTATGTTTGTC | 1470 | 783 | 1610 | 1750
15 | CCAGCCGGAAGCCCCGCCCCCTAGAGGCACCGCGGA | 1010 | 1000 | 962 | 1270
16 | CCCGGGGGCAGGAAATGTCGCCTTACCCACAGCCTT | 2470 | 873 | 5930 | 1210
17 | GGCAACCCAAGGAAGTATCTCTGAAACCACACAACA | 540 | 1040 | 1190 | 1110
18 | TGCAATTGGCAGACAGGAAACCGCGGCGTTTTCTGG | 5340 | 764 | 13500 | 1440
19 | TGGAGTGAAGCGGCTTCCTTGCGGTTGTGTGCGTGT | 403 | 1900 | 799 | 2630

Row | Sequence | ETS1 binding intensity (ETS1 [1]) | RUNX1 binding intensity (RUNX1 [2]) | ETS1 binding intensity (ETS1 [3]) | RUNX1 binding intensity (RUNX1 [4])
20 | GGCGGCTTCCGGGATCTGCCTGGCGGTTGCTTTGTC | 568 | 729 | 525 | 2140
21 | CAGACAGGAGGCGGATGTGGGTGGCGCAGAATGAGC | 1820 | 688 | 2250 | 1920
22 | TGTGGAGACAGGAAGCACTAACCTCAAACCTCTTTC | 2730 | 908 | 8830 | 1770
23 | CTACCGGAAATGCAGCACCACGTAAAATGCGGTCGG | 3650 | 912 | 15800 | 2050
24 | CGGAGGCGGCCGGAAGTAGCGCTGCGGTTGGCAGCT | 16800 | 937 | 64100 | 6060
25 | CTTCATCAACCCATCCTGTCTTGTGGTTAAGTCAAG | 392 | 4120 | 1700 | 6360
26 | TTTCTGAAACCCTCAGGATGTGGGTTTTCACACTGT | 1310 | 800 | 6900 | 1100
27 | AGCAACAACAAAGGAAGTGGCGGCCGCAGGGGGAGG | 1320 | 795 | 2160 | 909
28 | CCCACTTCCTGTCCCTGCATGCTGTGGGGCAGGCAG | 1500 | 784 | 1570 | 2420
29 | ACCTGAGCAGGAAGTAGCTGAGGTCGCGGTGCAGCA | 2940 | 730 | 3750 | 1080
30 | GGTCAGGTGGGCGTTTCCTGTGGGCGTCTCCAACTC | 1240 | 770 | 1230 | 1240
31 | CACCCTCAACTTCCTGACCCATAAACCACAAGCTAT | 468 | 6110 | 1810 | 13100
32 | AAAATTAAAGCAGGAAGTAATCAACCACATCAAATG | 3130 | 761 | 9610 | 1610
33 | AGCCACATCCTCCCTTAGGTCTGACCGCAGCTTAAC | 381 | 4190 | 2170 | 5430
34 | GACATGCTCCGGAAGCTTGAGGTTTTAACGTTAAGG | 2040 | 734 | 5030 | 1390
35 | GGGACGGGGAGGGCAGGATGTGGTCGCTCTTCCCTC | 3320 | 822 | 9330 | 1750
36 | GTGGCGAAAGTGCGGATGCGAAACCGCTGGCTCGGC | 587 | 782 | 1060 | 881
37 | CTCACAGCAGCCCCAGGAAACCACCTCTTCCTTCAG | 847 | 997 | 876 | 1030
